# Measurements taken from PubChem BioAssay (NCI).
# Compounds without any hit were thinned out: in the full panel of roughly 83,000, 20% have a hit.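 Plates (96-well) were seeded with cells, treated with compound at one concentration, and incubated for 48 hours before percent growth was determined.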 Values without a mark were called inactive. Active and inactive are the calls of the source. Rule for the calls: active = growth percent below 10; inactive = the rest.
# System: MDA-MB-468 breast
# Experiment: NCI-60 one-dose screen, 48 h (100 = growth as untreated, 0 = no growth, -100 = all killed)
# Details: 10 µM unless noted
row,Compound,growth
1,COc1cc(-c2ccc[nH]2)[nH]c1/C=C1\N=C(C)C(CC(=O)OCC(C)(C)C)=C1C,-79.2% (active)
2,CCCCCC[C@@H](O)C/C=C\CCCCCCCC(=O)OCCOC,104%
3,COC(=O)CCc1cc(O)c2c(c1)[C@@H](C(=O)OC)[C@H](c1ccc(O)c(O)c1)O2,83.4%
4,CS(=O)(=O)Nc1cc(-c2ccc3ncc(C#N)c(NCc4ccccc4)c3c2)cnc1Cl,-53.9% (active)
5,O=C(O)c1cccc(N/C=C/C(=O)c2cc3cc(Br)ccc3oc2=O)c1,96.1%
6,COc1cc(OC)c(/C=C/S(=O)(=O)Cc2ccc(OC)c(NCC(=O)NO)c2)c(OC)c1,39.5%
7,CN1CCN(CCCOc2cccc3nc(Nc4ccc(F)c(F)c4)ccc23)CC1,-67.3% (active)
8,CCCCCCNC(=O)Oc1ccc(/C(=C(/C)c2ccc(OC)cc2)c2ccc(OCCN3CCCC3)cc2)cc1,87.1%
9,CN1CCN(c2ccc(C(=O)Nc3cccc(-c4cn(-c5ccc(S(N)(=O)=O)cc5)nn4)c3)cc2C(F)(F)F)CC1,68.9%
10,COc1cccc(C(=O)NNc2nc(N3CCOCC3)nc(N3CCN(C(c4ccccc4)c4ccccc4)CC3)n2)c1,61.7%
11,COc1cccc(C(=O)O)c1OC,105%
12,O=C(NCc1cn(Cc2cccc(Oc3ccccc3)c2)nn1)c1cccnc1NCc1ccc(Cl)cc1,17.3%
13,COc1ccc(NC2=CC(=O)C(C)=C(C)C2=O)cc1,57%
14,O=C(O)CCCCSCCCCC(=O)O,95.3%
15,Cn1cc(-c2csc(-c3cn(CCO)c4ccc(F)cc34)n2)c2cccnc21,-16.5% (active)
16,Cc1ccc2c(n1)C(=O)C(Br)=C(CC(C)C)C2=O,91.1%
17,N=C(N)N=Nc1ccc(O)cc1,88% [100 µM]
18,NS(=O)(=O)c1ccc(NCC(=O)Nc2ccc(-c3nc4ccccc4s3)cc2)cc1,4.26% (active)
19,O=C(Nc1cccc(Cl)c1)Nc1cc2ncncc2cc1OCc1cccc(F)c1,-2.43% (active)
20,O=C1c2cc3c(cc2-c2c1c1ccc(Cl)cc1c(=O)n2CCCNCCO)OCO3,-91.6% (active)

row,Compound,growth
1,COC(=O)C(C(=O)OC)C(Br)C(Br)C(Br)c1ccccc1 (stereo not given),36.7%
2,CN(C(=O)c1ccccc1)N(C)C(=O)c1ccccc1,120%
3,COc1cc(OCc2cccc(-c3ccc4c(c3)OCCO4)c2C)cc(OC)c1C=O,21.8%
4,COc1ccc2c(c1)/C(=C\c1c[nH]c3ccc(OC)cc13)C(=O)N2,-22.5% (active)
5,c1ccc(Cn2cc3c(c2)-c2oncc2CC3)cc1,47.2%
6,CC(C)=NNC(N)=S,10.6%
7,CC(C)SC1=NC(=C(C(=N1)NC2=ClC=CC=C2)C#N)C3=CC=CC=C3,43%
8,CCOC(=O)n1cc(-c2nonc2-c2cn(C)c3ccccc23)c2ccccc21,13.1%
9,CC1=C[S+](c2ccccc2)c2cccc3cc4ccccc4c1c23 (stereo not given),-70% (active)
10,O=C(Nc1cccc(-n2cc(-c3ccncc3)c(-c3cc(O)cc(Cl)c3)n2)c1)Nc1ccc(Cl)c(Cl)c1,-1.88% (active)
11,N#Cc1c(-c2cccc(F)c2)cc(-c2cccnc2)[nH]c1=O,106%
12,COc1ccc2c(c1)/C(=C/c1cc(OC)c(OC)c(OC)c1)C(=O)N2C,25.9%
13,COC(=O)c1ccc2c(C(=Nc3ccc(N(C)C(=O)CN4CCN(C)CC4)cc3)c3ccccc3)c(O)[nH]c2c1,91%
14,O=C(Nc1ccc([N+](=O)[O-])cc1)c1cc2ccccc2cc1O,-8.75% (active)
15,CCC(c1ccc(O)cc1)C(CC)c1ccc(O)c(F)c1 (stereo not given),69.5%
16,CC(C)c1ccc(C(=O)Nc2nc3ccc(O)c(CN(C)C)c3s2)cc1,77.1%
17,COCCOc1cc2ncnc(N3CCN(S(=O)(=O)c4ccccc4Cl)CC3)c2cc1OCCOC,57.1%
18,C1=CN2CC(c3ccccc3)=NNC2c2ccccc21 (stereo not given),82.5%
19,C=C(C)[C@@H]1CC[C@]2(C(N)=O)CC[C@]3(C)[C@H](CC[C@@H]4[C@@]5(C)C/C(=C/c6cccnc6)C(=O)C(C)(C)[C@@H]5CC[C@]43C)[C@@H]12,14.5% [100 µM]
20,COc1ccc2[nH]c(O)c(/C=c3/cc4c(c(-c5ccc(F)c(OC)c5)n3)=Nc3ccccc3-4)c2c1,-70.4% (active)
